According to PubChem BioAssay AID504660 (National Center for Advancing Translational Sciences (NCATS), 2011):
In all, about 360,000 compounds went through this assay and about 3,700 (1%) were called active. Only a selection was taken, and actives are over-represented in it overall. A number with no mark means an inactive call. Cut-off read from the data, not from the text of the source: active = activation above about 30%; inactive = the rest.

Each compound was assayed against D(1A) dopamine receptor (Homo sapiens) (UniProt P21728) (assay: Allosteric Agonists of the Human D1 Dopamine Receptor: qHTS). Conditions: HEK293 T-REx D1 cells, calcium flux, agonist mode; at 2 µM; stronger effect = higher value.
Sequence of D(1A) dopamine receptor (Homo sapiens) (P21728 whole entry, looked up): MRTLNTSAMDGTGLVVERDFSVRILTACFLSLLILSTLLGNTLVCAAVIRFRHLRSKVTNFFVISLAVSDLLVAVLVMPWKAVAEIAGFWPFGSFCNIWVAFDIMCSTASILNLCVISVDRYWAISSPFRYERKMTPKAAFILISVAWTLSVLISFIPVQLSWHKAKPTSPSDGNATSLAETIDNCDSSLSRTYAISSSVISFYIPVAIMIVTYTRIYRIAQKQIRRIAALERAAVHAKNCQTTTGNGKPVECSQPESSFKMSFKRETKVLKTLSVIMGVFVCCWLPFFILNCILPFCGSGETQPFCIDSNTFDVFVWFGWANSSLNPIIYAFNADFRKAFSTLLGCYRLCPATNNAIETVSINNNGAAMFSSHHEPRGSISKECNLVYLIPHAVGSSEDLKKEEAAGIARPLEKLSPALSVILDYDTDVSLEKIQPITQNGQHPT
Method in brief: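 Inducible HEK293 T-REx D1 cells, force-coupled to calcium signalling, were plated at 4000 cells/well with tetracycline and held overnight at 30 C. After no-wash calcium dye loading, compound-evoked calcium rise over 180 s flagged agonists.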
Note: 0% is about no effect.

Compound	activation
Cc1cccc(NC(=O)Cn2nc(-c3ccc(Cl)cc3)c3ccccc3c2=O)c1	35.9% (active)
Cc1ccc2nsnc2c1NC(=O)c1ccccc1[N+](=O)[O-]	6.33%
CCOc1ccc(C(=O)Nc2nccs2)cc1[N+](=O)[O-]	6.87%
CCCCC(=O)NNC(=S)NC(=O)C(c1ccccc1)c1ccccc1	179% (active)
CCN(CC)c1ccc2cc(C(N)=O)/c(=N\NC(=O)c3ccncc3)oc2c1	68.8% (active)
COc1ccc(S(=O)(=O)NCc2cccn2Cc2cccc(C)c2)cc1Cl	33.8% (active)
CC(CCc1ccccc1)NC(=O)COC(=O)c1ccc(F)cc1 (centres undefined)	10.8%
Cc1ccc(CNC(=O)Cn2c(=O)ccc3cc(S(=O)(=O)N4CCCC4)ccc32)cc1	-0.173%
CCN(Cc1ccccc1)C(=O)c1cn(-c2cccc(OC)c2)c(=O)c2ccccc12	0.204%
O=C(CCc1cn(Cc2ccc(F)cc2)c2ccccc12)NC1CCCCC1	4.91%
Cn1c(=O)c2c(n3c4ccccc4nc13)NC(=O)CC2c1cccc(Cl)c1 (centres undefined)	3.64%
N#CN1CCC(NS(=O)(=O)c2cccc(F)c2)C1 (centres undefined)	0.986%
Cc1ccc(C(=O)N2c3ncnn3C3(CCCCC3)[C@@H]3CCCC[C@@H]32)cc1	-0.224%
COc1cccc(Cn2c(SCc3ccc(C(=O)N4CCCCC4)cc3)nc3ccncc32)c1	-0.712%
Cc1ccc(OCCNC(=O)CCNS(=O)(=O)c2ccc(Br)cc2)cc1	74% (active)
CC1(C(=O)NCCc2c[nH]c3ccccc23)C=CC2(CCCCC2)N1C(=O)c1ccccc1 (centres undefined)	-1.33%
COc1cc(Br)cc2cc(S(=O)(=O)c3ccccc3)c(=O)oc12	2.11%
Cc1onc(-c2ccccc2)c1C(=O)NNC(=S)NC(=O)c1ccc(F)cc1	61.1% (active)
CCc1ccc(CNCc2c(C(=O)O)n(Cc3ccc(F)cc3Cl)c3cc(OC)ccc23)cc1	0.499%
Cc1ccc(C(=O)Nc2sc(Cc3ccc4c(c3)OCO4)c(C)c2C(N)=O)cc1	-1%
O=C(CCCCn1c(=O)c2ccccc2n(CC(=O)Nc2cccc(C(F)(F)F)c2)c1=O)NCc1ccc2c(c1)OCO2	4.77%
CCC(O)C1CCN(Cc2cn(-c3ccc(OC)cc3)nc2-c2cccc(F)c2)CC1 (centres undefined)	34.2% (active)
CCC(NC(=O)c1cc(COc2ccc(F)c(F)c2)on1)c1ccncc1 (centres undefined)	24.1%

Compound	activation
Oc1ccccc1-c1nc(/C=C/c2ccc(F)cc2)no1	5.78%
CCOC(=O)/C(C#N)=C\c1c(C)cc(C)c(COC(C)=O)c1C	0.226%
Cc1cccc(OCCSc2nc3ccc(NC(=O)COc4ccccc4C)cc3s2)c1	14.8%
CCOC(=O)c1ccc(CN(Cc2ccccc2)S(=O)(=O)c2ccc(Cl)cc2)cc1	18.5%
CCSC1=NCCN1C(=O)c1ccc(S(=O)(=O)N(CC)CC)cc1	1.17%
CCCC(C)C(=O)Nc1ccc(NC(C)=O)cc1 (centres undefined)	2.66%
O=C(CCCN=C1NS(=O)(=O)c2ccccc21)OCC(=O)c1ccc(F)c(F)c1	68.2% (active)
CCOC(=O)CN1C(C(=O)c2ccccc2)=C(OC(=O)C(C)(C)C)c2ccccc2S1(=O)=O	2.02%
CCCn1nc(C(=O)N2CCCc3ccccc32)c2ccccc2c1=O	0.113%
CC1(c2ccc3ccccc3c2)NC(=O)N(CC(N)=O)C1=O (centres undefined)	3.93%
CCC(=O)NC(=S)Nc1ccc(NC(=O)c2ccco2)c(Cl)c1	42.4% (active)
COc1ccc(CCNC(=O)c2ccc(CS(=O)(=O)c3ccc(Br)cc3)o2)cc1OC	17.3%
Cc1ccccc1CSc1nnc(-c2ccccc2)c(=O)[nH]1	0.158%
COC(=O)c1c(NC(C)=O)sc(C(=O)Nc2ccccc2OC)c1C	2.77%
O=C(Cn1c(COc2ccccc2)nc2ccccc21)Nc1cc(Cl)c(Cl)cc1Cl	-0.172%
COc1ccc(CNC(=O)c2ccc(NC(=O)N3CC4CCCN4c4ccccc43)cc2)cc1 (centres undefined)	0.101%
COC(=O)CN1C(=O)CSc2ccc(S(=O)(=O)Nc3cc(C)ccc3C)cc21	-2.48%
O=c1c(NCc2cccs2)nccn1-c1ccccc1	2.15%
CC1=C(C(=O)OCC(C)C)C(c2ccc(OCc3ccccc3)cc2)N2C(=O)CCSC2=N1 (centres undefined)	13.9%
CSc1ccc(C2c3c(oc4ccccc4c3=O)C(=O)N2CCCN2CCOCC2)cc1 (centres undefined)	-1.33%
CCCOc1ccc(C(=O)Nc2ccc3oc(-c4cccc(Cl)c4Cl)nc3c2)cc1	1.7%
COc1ccc(NC(=O)CN2CCCN(Cc3ccccc3)S2(=O)=O)cc1	-2.31%
COc1ccccc1CNC(=O)C(=O)NCC(c1cccs1)S(=O)(=O)c1cccs1 (centres undefined)	7.48%

Compound	activation
O=C(NNC(=S)NC(=O)c1cn(-c2ccccc2)nc1-c1ccccc1)c1ccncc1	6.27%
CCN1CCN(CCNC(=O)c2ccc(/C=C3/Sc4ccccc4N(Cc4cccc(C)c4)C3=O)cc2)CC1	48.6% (active)
CCC(Oc1ccccc1)C(=O)NCc1cccnc1 (centres undefined)	1.93%
O=C(NCCCc1ccccc1)c1ccc2c(c1)sc1nc(-c3ccc(F)cc3)cn12	1.38%
N#C/C(=C/c1ccc(N2CCCCC2)o1)C(=O)NCCc1c[nH]c2ccccc12	78.8% (active)
Cc1ccc(Nc2c(-c3ccc(N(C)C)cc3)nc3nc[nH]n23)cc1	39.9% (active)
COc1cc(CN(C(=O)c2ccccc2Br)c2ccccn2)cc(OC)c1OC	-2.08%
CC(=O)N1CCc2cc(Br)cc(S(=O)(=O)CCC(=O)NCCc3ccc(Cl)cc3)c21	1.1%
O=C(O)CCCCCCCCc1cn(CN2C(=O)c3ccccc3C2=O)nn1	2.36%
CCOC(=O)c1cc(-c2ccccc2)n(CCC(=O)Nc2ccccc2CC)c1C	5.65%
CCCN(C(=O)Cn1cc(S(=O)(=O)N2CCN(c3ccccc3F)CC2)c2ccccc2c1=O)c1cccc(C)c1	5.13%
C#CC(C)(CC)NC(=O)Cn1nnc(-c2ccc(OCc3c(F)cccc3Cl)cc2)n1 (centres undefined)	3.62%
CC(C)c1ccc(Cn2c(COc3ccccc3)nc3ccccc32)cc1	32.7% (active)
COc1ccc(C(=O)CSc2n[nH]c(N)n2)cc1	-2.12%
CC(C)N(Cc1ccccc1)C(=S)Nc1ccc(OC(F)F)cc1	15.8%
O=C(c1ccc(F)cc1)n1c(=S)nc2ccccn21	2.37%
Cc1ccc(N2CC(NC(=O)Cc3cccs3)CC2=O)cc1 (centres undefined)	-0.478%
Nc1nonc1-n1nnc(C(=O)N/N=C/c2ccc(Cl)cc2)c1-c1ccc2c(c1)OCO2	94.3% (active)
CCc1nc2cccnc2n1-c1ccc(CC(=O)Nc2c(C)cccc2C)cc1	1.78%
O=C(Cc1nc2ccccc2[nH]c1=O)c1ccc(Cl)cc1	69.4% (active)
COc1cccc(CNC(=O)CCc2nc(-c3ccc(C)cc3)no2)c1	3.85%
N=c1c2c(-c3ccccc3)c(-c3ccccc3)n(Cc3ccccc3)c2ncn1CCCO	112% (active)
CCOc1ccc(CNC(=O)c2cc(-c3ccc(Cl)s3)nc3ccccc23)cc1	36.4% (active)

Compound	activation
Cc1ccc(-c2nn(CCC(=O)Nc3ccc(Cl)c(Cl)c3)c(=O)c3ccccc23)cc1	0.86%
CNCC[C@H](Oc1ccc(C(F)(F)F)cc1)c1ccccc1	111% (active)
Cc1cccc(NC(=O)N2CCC(CN3CCc4ccccc4C3)CC2)c1C	6.8%
Oc1ccc(-c2nc3ccc(Cl)cn3c2Nc2ccc3c(c2)OCO3)cc1	2.27%
COc1ccccc1CNC(=O)c1ccc(CS(=O)c2ccccc2Cl)o1 (centres undefined)	6.51%
Cc1cc(C)c2sc(NC(=O)c3ccc(S(=O)(=O)N4CCCC4)cc3)nc2c1	-0.497%
CSc1nc(-c2ccc(F)cc2)nc2c1Cc1c(CO)cnc(C)c1O2	1.34%
Cc1ccc(-c2noc(CSc3nnc(-c4ccc(Cl)cc4)n3C)n2)cc1	-2.32%
CCCS(=O)(=O)c1c(Nc2ccccc2C)sc(C(=O)c2ccccc2)c1N	32.6% (active)
COc1ccc(NC(=O)C2CCCN(S(=O)(=O)c3c(C)[nH]c(=O)[nH]c3=O)C2)c(OC)c1 (centres undefined)	3.17%
CCn1c2ccccc2c2cc(CN3CCN(Cc4cccc(Cl)c4)CC3)ccc21	2.19%
Cc1c(NC(=O)CCCOc2ccccc2)cccc1[N+](=O)[O-]	0.0331%
CSc1ncc(Cl)c(C(=O)Nc2ccc(S(=O)(=O)N3CCCC(C)C3)cc2)n1 (centres undefined)	3.25%
O=C(Nc1nnc(S(=O)(=O)N2CCCc3ccccc32)s1)c1cccc(F)c1	0.00305%
O=C(Cn1cc(SCc2ccccc2)c2ccccc21)N1CCCCC1	0.868%
N#CC1(NC(=O)COC(=O)CCN=C2NS(=O)(=O)c3ccccc32)CCCCC1	4.55%
COCCNC(=O)c1ccc(Cn2c(SCC(=O)NCC3CCCO3)nc3ccc(Br)cc3c2=O)cc1 (centres undefined)	2.13%
Cn1nnc(NC(=S)NC(=O)c2ccccc2)n1	4.22%
CCOc1ccc(CCNC(=O)c2c(C)oc3ncn(C)c(=O)c23)cc1	0.93%
O=S(=O)(Nc1ccccc1N1CCOCC1)c1ccc(Cl)s1	0.142%
